Here are results for 6 molecules from PubChem BioAssay (EPA / NIEHS).

A short description of experiment [1]: APR_HepG2_CellCycleArrest_1hr: Apredica 1-hour HepG2 Assay for Cell Cycle Arrest (AID 2282666). Particulars: high-content imaging, actives raise or lower the signal. In a few lines:
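Cell cycle arrest scored from nuclear DNA content (Hoechst 33342) using high-content imaging of fixed HepG2 cells after 1 h treatment across 0.39–200 uM, in duplicate. Gain or loss fitted relative to 0.5% DMSO.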

The nature of experiment [2]: ACEA_ER_80hr: ACEA Biosciences xCELLigence Real-Time Cell Analysis on Estrogen Receptor Agonism for Proliferation (AID 2282667; active means hit-call score of the fitted dose curve at least 0.9, where 1 is the maximum). The following applies: T47D proliferation, impedance (xCELLigence), 80 h. An outline of the steps: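 Estrogen-driven proliferation is captured as electrode impedance in T47D cells 80 h after compound addition. Test articles ran at 8 concentrations, 1:4 dilutions from 100 uM final, in two replicate plates.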

Experiment [3] can be described thus: APR_HepG2_CellLoss_1hr: Apredica 1-hour HepG2 Assay for Cell Loss (AID 2282668).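 Further: curves fitted both ways against DMSO so gain or loss of cells counts.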 Particulars: high-content imaging. An outline of the steps: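 Cell number comes from high-content imaging of Hoechst-labelled nuclei in fixed HepG2 cells. Cells were exposed for 1 h to ten concentrations from 0.39 to 200 uM in 0.5% DMSO. Gain or loss was fitted against DMSO controls.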

Experiment [4] is described as follows: APR_HepG2_MicrotubuleCSK_1hr: Apredica 1-hour HepG2 Assay for Microtubule CSK Stabilty (AID 2282669). Particulars: HepG2 microtubule cytoskeleton imaging, actives raise or lower the signal. An outline of the steps:
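Alpha-tubulin immunofluorescence, imaged by automated high-content microscopy with Hoechst nuclear segmentation, measured cytoskeletal change after 1 h dosing of HepG2 at 0.39–200 uM in 0.5% DMSO. Activity fitted in both directions relative to DMSO.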

Experiment [5] can be described thus: APR_HepG2_NuclearSize_1hr: Apredica 1-hour HepG2 Assay for Nuclear Size (AID 2282670). The following applies: high-content imaging, actives raise or lower the signal. An outline of the steps: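 Nuclear size measured by high-content imaging of Hoechst 33342 nuclear stain after formaldehyde fixation; human HepG2 line exposed 1 hr to compounds at 0.39–200 uM in 0.5% DMSO, with bidirectional curve fitting relative to DMSO.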

Experiment [6] is described as follows: APR_HepG2_MitoticArrest_1hr: Apredica 1-hour HepG2 Assay for Mitotic Arrest (AID 2282672). The following applies: high-content imaging, actives raise or lower the signal. An outline of the steps: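 Ten-point concentration series (0.39 to 200 uM, duplicates, 0.5% v/v DMSO) applied to human HepG2 liver cells for 1 hr. High-content imaging of phospho-histone H3 and Hoechst-stained nuclei after fixation and permeabilization; DMSO-normalised bidirectional fit.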

Experiment [7] in a line: APR_HepG2_P-H2AX_1hr: Apredica 1-hour HepG2 Assay for H2AX Phosphorylation (AID 2282673). Particulars: high-content imaging, actives raise or lower the signal. An outline of the steps:
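Phospho-H2A.x immunofluorescence (1:200, FITC secondary) plus Hoechst nuclear stain, quantified by high-content imaging in HepG2 after 1 hr compound exposure. Ten concentrations, 0.39 to 200 uM, in duplicate with 0.5% DMSO; fit both directions against DMSO.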

A short description of experiment [8]: APR_HepG2_MitoMembPot_1hr: Apredica 1-hour HepG2 Assay for Mitochondrial Membrane Potential (AID 2282675). Particulars: imaging, actives raise or lower the signal. An outline of the steps:
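Mitochondrial membrane potential read as MitoTracker Red CMXRos intensity by automated imaging of fixed HepG2 cells. Dye at 250 nM for 30 min pre-fixation; compounds 0.39 to 200 uM for 1 hour, duplicate wells, 0.5% DMSO.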

A short description of experiment [9]: APR_HepG2_CellCycleArrest_24hr: Apredica 24-hour HepG2 Assay for Cell Cycle Arrest (AID 2282905).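 Further: cell cycle arrest scored as ratio of 2N to 4N nuclear DNA content.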 Particulars: imaging, actives raise or lower the signal. An outline of the steps:
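After 24 h exposure at 0.39–200 uM in 0.5% DMSO, fixed cells received Hoechst 33342 staining. Imaging quantified per-nucleus DNA content; gain or loss fitted against DMSO controls.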

Experiment [10] can be described thus: APR_HepG2_NuclearSize_24hr: Apredica 24-hour HepG2 Assay for Nuclear Size (AID 2282907). Particulars: high-content imaging, actives raise or lower the signal. In a few lines: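 Nuclear size from Hoechst 33342-stained, formaldehyde-fixed HepG2 nuclei imaged by high-content microscopy, after 24 h dosing at ten concentrations from 0.39 to 200 uM in 0.5% DMSO; gain or loss relative to DMSO baseline.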

Experiment [11] is described as follows: APR_HepG2_CellLoss_24hr: Apredica 24-hour HepG2 Assay for Cell Loss (AID 2282908).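 On AC50: fit in both directions so a hit may be cell loss or gain.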 The following applies: high-content imaging. In a few lines: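 Nuclei stained with Hoechst 33342 after formaldehyde fixation (3.7%) were imaged at 20x to count cells. Exposure lasted 24 hr, at ten concentrations from 0.39 to 200 uM in duplicate, with 0.5% v/v DMSO. Fit bidirectional, relative to DMSO.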

Experiment [12] in a line: APR_HepG2_MitoticArrest_24hr: Apredica 24-hour HepG2 Assay for Mitotic Arrest (AID 2282910). The following applies: high-content imaging, actives raise or lower the signal. An outline of the steps: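 High-content imaging of fixed HepG2 cells labeled with Hoechst 33342 and anti-phospho-histone H3, after 24 h treatment. Ten concentrations 0.39 to 200 uM in duplicate, final DMSO 0.5%; changes fitted both directions relative to DMSO.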

Experiment [13] is described as follows: APR_HepG2_MitoMembPot_24hr: Apredica 24-hour HepG2 Assay for Mitochondrial Membrane Potential (AID 2282911). The following applies: imaging, actives raise or lower the signal. In a few lines: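 Mitochondrial dye uptake (MitoTracker Red CMXRos, 250 nM, 30 min pre-fixation) in HepG2 after 24 hr compound exposure, 0.39–200 uM; ArrayScan images at 20x, activity fitted in both directions relative to DMSO.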

A short description of experiment [14]: APR_HepG2_MitoMass_24hr: Apredica 24-hour HepG2 Assay for Mitochondrial Mass (AID 2282912). The following applies: high-content imaging, actives raise or lower the signal. In a few lines:
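Endpoint is MitoTracker Red CMXRos (250 nM, 30 min, pre-fixation) intensity from 20x high-content imaging, nuclei located by Hoechst. Human HepG2 cells received ten concentrations from 0.39 to 200 uM in 0.5% DMSO for 24 hr, duplicate wells. Bidirectional fit relative to DMSO.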

A short description of experiment [15]: APR_HepG2_p53Act_24hr: Apredica 24-hour HepG2 Assay for p53 Activation (AID 2282913).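 Further: p53 protein immunofluorescence averaged per cell in HepG2 with Hoechst nuclei.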 Particulars: high-content imaging, actives raise or lower the signal. In a few lines: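 Following 24 hr dosing of HepG2 at 0.39–200 uM, the cells undergo formaldehyde fixation, Triton permeabilization and multiplexed antibody labeling that includes p53 (Cy5). Signal from the imaging is referenced to DMSO solvent controls.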

Experiment [16] can be described thus: APR_HepG2_CellCycleArrest_72hr: Apredica 72-hour HepG2 Assay for Cell Cycle Arrest (AID 2282914). The following applies: high-content imaging, actives raise or lower the signal. An outline of the steps: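 Using multiplexed high-content imaging, HepG2 nuclei stained with Hoechst 33342 (2 ug/mL) were analysed for DNA content after fixation and permeabilization. Treatment lasted 72 hr across 0.39–200 uM in duplicate with final DMSO 0.5% v/v; DMSO served as negative control.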

The nature of experiment [17]: APR_HepG2_p53Act_1hr: Apredica 1-hour HepG2 Assay for p53 Activation (AID 2282671). Particulars: high-content imaging, actives raise or lower the signal. In a few lines:
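After 1 h exposure (0.39–200 uM, 0.5% DMSO final, duplicates), fixed HepG2 cells were labelled with anti-p53 antibody plus Hoechst nuclear stain. Fluorescence quantified by automated 20x imaging; changes fitted in both directions against DMSO.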

The nature of experiment [18]: APR_HepG2_StressKinase_1hr: Apredica 1-hour HepG2 Assay for Stress Kinase (AID 2282906). The following applies: HepG2 stress kinase (phospho-c-Jun) imaging, actives raise or lower the signal. In a few lines:
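High-content imaging of phospho-c-Jun immunostaining (with Hoechst nuclear identification) after a 1 h exposure of HepG2 cells to 10 concentrations from 0.39 to 200 uM, final DMSO 0.5%. Fitted bidirectionally against DMSO.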

The nature of experiment [19]: APR_HepG2_MicrotubuleCSK_24hr: Apredica 24-hour HepG2 Assay for Microtubule CSK Stabilty (AID 2282909). The following applies: HepG2 microtubule cytoskeleton imaging, actives raise or lower the signal. In a few lines:
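Fixed HepG2 cells were stained for alpha-tubulin and imaged after 24 hr exposure to ten concentrations spanning 0.39–200 uM in 0.5% DMSO. Signal change was fitted in both directions relative to DMSO; taxol was the positive control.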

A short description of experiment [20]: APR_HepG2_MitoMass_1hr: Apredica 1-hour HepG2 Assay for Mitochondrial Mass (AID 2282674). Particulars: high-content imaging, actives raise or lower the signal. An outline of the steps: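 Mitochondrial mass is taken from MitoTracker Red CMXRos (250 nM, 30 min, pre-fixation) fluorescence imaged at 20x in HepG2 cells. Exposure lasted 1 hr across ten concentrations, 0.39 to 200 uM, 0.5% DMSO; DMSO baseline, bidirectional fitting.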

Several values for one entry are separate records, joined by “and”; a condition that tells them apart may be missing. Equal values may be shown once. Records with an inconclusive call do not appear. Some structures have more than one record in an assay (separate samples or runs), and their calls can disagree. Activity calls are given as the source filed them. How the source made its calls, unless noted: active means hit-call score of the fitted dose curve at least 0.9, where 1 is the maximum; inactive means score below 0.9.

For the molecule `CO/C=C(/C(=O)OC)c1ccccc1Oc1cc(Oc2ccccc2C#N)ncn1`, the result in experiment [1], in [2], in [3], in [4], in experiment [5] and in experiment [6] was inactive. Besides, the molecule was classed as inactive in [7], in [8], in experiment [9], in experiment [10], in experiment [11] and in experiment [12]. In addition, the outcome in [13], in [14], in experiment [15] and in [16] was inactive. For the same molecule, the AC50 (commonly the concentration giving half of the maximal activity seen) in experiment [2] is 11.1 µM (active) [middle of 5 runs]; in experiment [9] it was 39.3 µM (active) and 692 nM (active); in experiment [11], 16.2 µM (active) and 36.5 µM (active); in experiment [13] it was 21.2 µM (active); in [15], 110 µM (active); in [16] it was 21 µM (active) and 3.09 µM (active) and 5.96 µM (active).
As to `CCOC(=O)C(Cl)Cc1cc(-n2nc(C)n(C(F)F)c2=O)c(F)cc1Cl` (stereo not drawn), the result in experiment [1], in experiment [2], in experiment [3], in experiment [4], in [17] and in experiment [7] was inactive. In addition, the molecule was called inactive in [8], in [9], in experiment [11], in experiment [12], in experiment [13] and in [14]. Also, the call in experiment [15] and in experiment [16] was inactive.
For the molecule `CC(C)Oc1cc(-n2nc(C(C)(C)C)oc2=O)c(Cl)cc1Cl`, the outcome in experiment [1], in experiment [2], in experiment [3], in experiment [4], in experiment [6] and in experiment [7] was inactive. For the same molecule, the molecule was classed as inactive in experiment [8], in experiment [9], in experiment [18], in [10], in experiment [12] and in experiment [13]. In addition, the molecule was classed as inactive in [14], in [15] and in experiment [16]. For the same molecule, the AC50 in experiment [11] is 50.8 µM (active); in [19], 46.4 µM (active).
Take `CON(C)C(=O)Nc1ccc(Cl)c(Cl)c1`: the call in experiment [1], in experiment [2], in [3], in experiment [4], in experiment [17] and in experiment [7] was inactive. The call in experiment [8], in experiment [11], in experiment [12], in experiment [14], in experiment [15] and in experiment [16] was inactive. Besides, the AC50 in experiment [9] is 31.2 µM (active); in experiment [13], 28.9 µM (active).
Consider `C=CCC1=C(C)C(OC(=O)C2C(C=C(C)C)C2(C)C)CC1=O` (stereo not drawn), for which the molecule was classed as inactive in experiment [1], in [2], in [3], in experiment [4], in experiment [5] and in experiment [7]. For the same molecule, the molecule was classed as inactive in [9], in [12], in [13], in experiment [14], in [15] and in experiment [16]. The AC50 in experiment [8] was 100 µM (active); in [11] it was 55.8 µM (active) [middle of 4 runs]; in experiment [12] it was 35.4 µM (active) and 43.3 µM (active) and 46.9 µM (active); in experiment [13], 112 µM (active); in experiment [14], 29 µM (active) and 48.5 µM (active) and 56.1 µM (active); in experiment [15], 42 µM (active). The AC50 in experiment [16] is 34.4 µM (active).
As to `N#Cc1cc(Br)c(O)c(Br)c1`, the call in [1], in experiment [2], in experiment [3], in experiment [4], in [17] and in experiment [6] was inactive. Also, the result in experiment [7], in experiment [20], in experiment [8], in experiment [9], in [11] and in experiment [19] was inactive. Further, the result in [12], in experiment [14] and in experiment [15] was inactive. In addition, the AC50 in [13] is 89.4 µM (active); in experiment [16] it was 100 µM (active).
